Data on 6 compounds can be found in PubChem BioAssay.

SMILES strings stand for the structures. Values joined by “and” are separate entries in the source; they are usually repeats but may differ in a detail not shown here. Identical values can stand only once. Inconclusive results are not listed. Active and inactive are the calls of the source.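 Rule for the calls, unless noted: active = compounds killing one labelled cell type while sparing the other, by normalised counts and ratio limits, not self-fluorescent; inactive = the rest.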

A short description of test [1]: stimulators of insulin release from INS-1E, primary screen, cell-based, 5 mM glucose, NPC library (AID 1117329;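 active = compound raises insulin release from rat beta cells at 5 mM glucose, no numeric limit stated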). Conditions: rat INS-1E insulin secretion, at 10 µM, stronger effect = higher value.
Test [2] in a line: growth inhibition of GSK3B-pretreated HCT116 cells – cell-based, CellTiter-Glo, 0.2 to 20 µM (AID 1117336;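 active = compounds lowering colon cancer cell viability after pretreatment blocking the GSK3B kinase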). To be noted: HCT116 viability after GSK3B inhibitor, at 20 µM, stronger effect = higher value. A general note: ATP-based viability assays read luminescence as a measure of living cells.
Test [3] can be described thus: inhibition of endothelial tube formation, primary screen, imaging, VEGF stimulated, CD31 staining, tube area, NPC library (AID 1117340;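 active = compound that reduces growth-factor-driven endothelial tube area in a mixed cell culture, no cutoff stated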). Conditions: VEGF-stimulated ADSC/ECFC co-culture, at 10 µM, stronger effect = higher value.
Test [4] in a line: glucagon-like peptide 1 release enhancers, primary assay, NCI-H716 cell line, NPC library (AID 1117341;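 active = compound raises GLP1 secretion from the human gut endocrine cells, with no numeric limit stated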). To be noted: NCI-H716 cells, at 10 µM, stronger effect = higher value.
Test [5] in a line: HCT116 colon cancer cell growth inhibition, primary screen, CellTiter-Glo luminescence, NPC library (AID 1117342;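 active = compounds that lower survival of HCT116 colon cancer cells in the luminescence readout, no numeric limit stated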). Conditions: at 20 µM (top of the series).
Test [6] is described as follows: CellTiter-Glo luminescent readout of SW480 viability loss, NPC library primary (AID 1117343;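 active = compounds that lower viability of the colon cancer cells in the luminescence readout, with no numeric limit stated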). Conditions: CellTiter-Glo luminescence; at 20 µM (top of the series).
A short description of test [7]: decreased DLD-1 cellular survival, CellTiter-Glo luminescent readout, NPC compound collection, primary HTS (AID 1117346;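 active = compounds that lower survival of DLD-1 colon cancer cells in the luminescence readout, no cutoff given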). To be noted: DLD-1 viability, CellTiter-Glo luminescence; at 20 µM (top of the series).
The target of test [8] is 6-phosphogluconate dehydrogenase, decarboxylating (Homo sapiens) (UniProt P52209). Briefly: 6PGD enzyme inhibitors, primary screen, biochemical, human, recombinant enzyme, NADPH absorbance (AID 1159550;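 active = at least 20% inhibition of 6-phosphogluconate dehydrogenase activity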). To be noted: recombinant 6PGD, NADPH absorbance 341 nm; at 10 µM; stronger effect = higher value.
Chain of 6-phosphogluconate dehydrogenase, decarboxylating (Homo sapiens) (P52209 whole entry, looked up): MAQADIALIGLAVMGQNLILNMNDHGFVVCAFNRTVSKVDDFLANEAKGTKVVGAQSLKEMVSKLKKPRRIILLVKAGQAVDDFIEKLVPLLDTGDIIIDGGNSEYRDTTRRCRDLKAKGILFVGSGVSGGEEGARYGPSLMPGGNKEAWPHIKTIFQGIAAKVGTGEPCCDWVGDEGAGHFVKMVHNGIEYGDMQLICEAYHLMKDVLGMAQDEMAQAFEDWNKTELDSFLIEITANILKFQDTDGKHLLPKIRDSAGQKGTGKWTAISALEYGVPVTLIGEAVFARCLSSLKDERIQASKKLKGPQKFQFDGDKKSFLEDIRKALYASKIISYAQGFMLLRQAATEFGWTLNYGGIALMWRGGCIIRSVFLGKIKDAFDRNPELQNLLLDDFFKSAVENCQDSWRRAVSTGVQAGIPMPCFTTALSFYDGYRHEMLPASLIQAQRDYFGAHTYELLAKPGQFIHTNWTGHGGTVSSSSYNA
Test [9] can be described thus: differential killing of epithelial or mesenchymal cells, primary screen, imaging, PC-3E GFP, TEM4-18 mCherry, co-culture (AID 1345086).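 For all read-outs here: cells exposed to compound for 72 h before imaging.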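 For red/green cell ratio (normalised): normalised mesenchymal count divided by normalised epithelial count so high means epithelial killing.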 Conditions: imaging cell counts, at 1 µM; for red/green cell ratio (normalised): actives lie on both sides, counts scaled to control wells, 1 = unselective.
The nature of test [10]: growth inhibition of DIPG glioma cells, dose response, cell-based, JHH-DIPG-1, MIPE4.0, CellTiter-Glo, qHTS (AID 1347062; cut-off not given, nearly all actives have AC50 up to about 27 µM). To be noted: JHH-DIPG-1 viability, CellTiter-Glo ATP luminescence.
Test [11] can be described thus: growth inhibition of DIPG glioma cells, dose response, cell-based, SU-DIPG-IV, MIPE4.0, CellTiter-Glo, qHTS (AID 1347063; cut-off not given, nearly all actives have AC50 up to about 30 µM;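 note: compound exposure lasted 48 hours before the viability readout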). To be noted: SU-DIPG-IV viability, CellTiter-Glo ATP luminescence.
Test [12] can be described thus: growth inhibition of DIPG glioma cells, dose response, cell-based, SU-DIPG-XIII, MIPE5.0, CellTiter-Glo, qHTS (AID 1347064; cut-off not given, nearly all actives have AC50 up to about 23 µM). Conditions: SU-DIPG-XIII viability, CellTiter-Glo ATP luminescence.
A short description of test [13]: growth inhibition of DIPG glioma cells, dose response, cell-based, SU-DIPG-XIII, MIPE4.0, CellTiter-Glo, qHTS (AID 1347061; cut-off not given, nearly all actives have AC50 up to about 37 µM;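 note: cells exposed to compound for 48 hours before readout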). To be noted: SU-DIPG-XIII viability, CellTiter-Glo ATP luminescence.
A short description of test [14]: growth inhibition of DIPG glioma cells, dose response, cell-based, SU-DIPG-XVII, MIPE5.0, CellTiter-Glo, qHTS (AID 1347060; cut-off not given, nearly all actives have AC50 up to about 26 µM;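 for AC50: cells exposed to compound for 48 hours before viability readout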). To be noted: SU-DIPG-XVII viability, CellTiter-Glo ATP luminescence.
Where [15] appears, read: measured here: epithelial PC-3E GFP cell survival.
Setting [16] is: measured here: mesenchymal TEM4-18 mCherry cell survival.

Broadly, the inhibition is the change of the read-out against control, counted positive when it falls. For `CCn1cc(C(=O)O)c(=O)c2cc(F)c(N3CCNC(C)C3)c(F)c21` (centres undefined), the insulin secretion stimulation in [1] was 1.7% (inactive). The viability decrease in test [2] is 15.3% (inactive). In addition, the tube area decrease in test [3] was -13.3% (inactive). Besides, in [4], the GLP1 secretion stimulation is -0.4% (inactive). Besides, the inhibition of viability in test [5] was 0.55% (inactive). Further, the viability decrease (inhibition) is -10.7% (inactive) in test [6] and -20.1% (inactive) in test [7]. Also, in test [8], the inhibition is -3.66% (inactive). In addition, the red/green cell ratio (normalised) in test [9] was 1.03 (inactive) and 0.91 (inactive). Moreover, the normalised cell number was 1.03 and 1.1 in test [9] (setting [15]); 1.07 and 1 in test [9] (setting [16]). Besides, the compound was classed as inactive in test [10], in test [11] and in test [12].
As to `Nc1ccc(S(=O)(=O)Nc2ccnn2-c2ccccc2)cc1`, in test [1], the insulin secretion stimulation is -1.3% (inactive). The viability decrease in [2] is -8.8% (inactive). For the same compound, in test [3], the tube area decrease is -4.8% (inactive). Moreover, the GLP1 secretion stimulation in test [4] is 3.3% (inactive). Also, in test [5], the inhibition of viability was -9.2% (inactive). The figures for the viability decrease (inhibition) in test [6] and in test [7] were 6.4% (inactive) and -3.95% (inactive), respectively. Moreover, the inhibition in [8] is -9.54% (inactive). In addition, in test [9], the red/green cell ratio (normalised) was 0.85 (inactive). The normalised cell number in test [9] (setting [15]) stood at 1.05; in test [9] (setting [16]), 0.9. The call in test [13], in test [10] and in test [11] was inactive.
Broadly, the AC50 is the concentration giving half of the maximal activity seen. In the case of `S=P(N1CC1)(N1CC1)N1CC1`, the insulin secretion stimulation in test [1] is 1.3% (inactive). The viability decrease in [2] was 16.4% (inactive). For the same compound, in test [3], the tube area decrease is 35.1% (inactive). In addition, in [4], the GLP1 secretion stimulation was -2.2% (inactive). Besides, the inhibition of viability in [5] was 22.3% (inactive). Besides, the viability decrease (inhibition) in test [6] is 33.3% (inactive); in test [7] it was 18.9% (inactive). The inhibition in test [8] was -6.76% (inactive). Further, the red/green cell ratio (normalised) in test [9] is 0.99 (inactive). The normalised cell number in test [9] (setting [15]) and in test [9] (setting [16]) was 1.06 throughout. Moreover, the concentration at half-maximal activity (AC50) in test [14] is 20.9 µM (active). The compound was called inactive in test [10] and in test [12].
For `Nc1ccc(S(=O)(=O)Nc2ccccn2)cc1`, the insulin secretion stimulation in test [1] was -2.8% (inactive). Also, the viability decrease in test [2] is -1.3% (inactive). Further, the tube area decrease in [3] was 7.9% (inactive). In addition, the GLP1 secretion stimulation in test [4] is -3.8% (inactive). In addition, the inhibition of viability in [5] is -12% (inactive). Further, the viability decrease (inhibition) in [6] was 17.6% (inactive); in test [7], -7.25% (inactive). In addition, the inhibition in test [8] was 4.06% (inactive). Besides, the red/green cell ratio (normalised) in [9] is 1.49 (inactive). The figures for the normalised cell number in test [9] (setting [15]) and in test [9] (setting [16]) were 0.99 and 1.47, respectively. Also, the call in [13] and in [10] was inactive.
As for `CCC1(C)CC(=O)NC1=O` (centres undefined), the insulin secretion stimulation in [1] is 0% (inactive). Further, in test [2], the viability decrease is -17.5% (inactive). For the same compound, the tube area decrease in test [3] was -2.9% (inactive). Further, the GLP1 secretion stimulation in test [4] was -2.3% (inactive). The inhibition of viability in test [5] was -5.57% (inactive). Further, the values for the viability decrease (inhibition) in test [6] and in test [7] were -27.9% (inactive) and -7.1% (inactive), respectively. For the same compound, the inhibition in [8] is -0.667% (inactive). Further, the red/green cell ratio (normalised) in test [9] was 1.22 (inactive). Moreover, the normalised cell number in [9] (setting [15]) was found to be 1.07; in test [9] (setting [16]), 1.31. Also, the outcome in test [13], in [10], in test [11] and in test [12] was inactive.
Consider `Cc1cc2cc3c(C)cc(=O)oc3c(C)c2o1`, for which the insulin secretion stimulation in test [1] is -0.7% (inactive). In addition, in test [2], the viability decrease was -8.2% (inactive). For the same compound, the tube area decrease in test [3] was 1.6% (inactive). The GLP1 secretion stimulation in test [4] was 0.5% (inactive). Further, the inhibition of viability in [5] is 19.9% (inactive). Further, the viability decrease (inhibition) in test [6] was 35.5% (inactive); in [7] it was -2.3% (inactive). For the same compound, in [8], the inhibition is -18.4% (inactive). Besides, in test [9], the red/green cell ratio (normalised) was 0.99 (inactive). In addition, the values for the normalised cell number in test [9] (setting [15]) and in test [9] (setting [16]) were 1.05 and 1.04, respectively. Moreover, the compound was classed as inactive in test [14] and in test [12]. In addition, the AC50 in test [11] is 20.9 µM (active).
